Vif imaging: HIV Vif inhibition; HEK293T cells, Vif self-association by quenched fluorescence, imaging, 24 h; inhibition, % at 7.49 µM; 340,000 tested, 0.35% active; AID 602346; in the data active = inhibition above about 50%, passing the limit was not always enough
GRIN3A LBD mod: NR3A (human) ligand-binding domain modulation. NR3A LBD differential scanning fluorimetry, Tm shift; 0% = protein alone, 100% = glycine-bound protein. Tm shift relative to glycine control, % at 25 µM. 340,000 tested, 2.5% active;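 active = melting temperature shift of at least 10% of the positive control shift, at one fixed dose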
SMARCA2 act: SMARCA2 function activation, primary screen. MG213 cells, MMTV-luciferase reporter, dexamethasone, overnight. 370,000 tested, 1% active. AID 652017. activation, % at 9.1 µM; in the data active = activation above about 7.8%;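 also: 0% = vehicle wells and 100% = reference activator wells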
NadD inh: blocks S. aureus nicotinate mononucleotide adenylyltransferase; purified NadD enzyme, colorimetric absorbance read-out; inhibition, % at 20 µM; 360,000 tested, 0.78% active; in the data active = inhibition above about 26%
esBAF inh: inhibitors of esBAF chromatin remodeling in mouse ES cells | Bmi1-luciferase knock-in reporter, 24 h; 100% = twice the neutral-well signal | 350,000 tested, 2% active | AID 602393 | reporter increase, % at 12.5 µM; in the data active = activation above about 40%;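 also: 0% = median of the plate's neutral control wells and 100% = double that signal; a rise in the Bmi1 reporter signal indicates esBAF inhibition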
SKN-1 block: inhibitors of C. elegans SKN-1; 360,000 tested, 0.49% active; C. elegans VP596 Pgst-4::GFP/RFP ratio, acrylamide-induced, 24 h; inhibition, % at 21.8 µM;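 active = interference check ratio from 0.5 to 1.5 plus GFP to RFP signal ratio inhibition reaching or exceeding a fixed threshold, cut at about 30% in these data, passing the limit was not always enough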
The depositor's hits bear a star; · = no result shown; ! = a repeat was not active. Hits are enriched below; roughly 5.2% of the tested compounds scored in any of these assays.

SMILES	Vif imaging	GRIN3A LBD mod	SMARCA2 act	NadD inh	esBAF inh	SKN-1 block
COc1cc(/C=C/c2nc3ccccc3c(=O)[nH]2)cc(Cl)c1O	10	27*	3	-2	17	-4
CCOc1ccc(NC(=S)Nc2ccc(OCc3ccccc3)cc2)cc1	15	8	-2	7	·	2
CCCNC(=O)[C@@H]1[C@@H](CO)[C@@H]2Cn3c(ccc(/C=C/c4ccccc4)c3=O)[C@H]1N2C(=O)c1ccccc1	·	·	·	·	4	·
O=C(Nc1ccc(Br)cn1)c1ccc(Cl)s1	10	-6	7	-1	60*	-2
CNC[C@H]1Oc2cc(C#Cc3cccnc3)ccc2S(=O)(=O)N([C@@H](C)CO)C[C@@H]1C	·	·	·	·	-2	·
C[C@@H]1CN([C@@H](C)CO)C(=O)c2cccc(NC(=O)Nc3ccccc3)c2O[C@@H]1CN(C)C	·	·	·	·	5	·
O=C(Nc1ccc(C2CC2(Cl)Cl)cc1)c1ccccc1Br (stereo unspecified)	-1	-23	1	-4	·	47*
COc1ccc(CCNC(=O)c2nonc2N)cc1	3	-1	1	-8	48*	-4
CN(C)CCCNC(=O)C[C@H]1CC[C@H](NS(=O)(=O)c2ccccc2)[C@H](CO)O1	·	·	·	·	-6	·
Nc1cc(Cl)ccc1C(=O)OCC(=O)N1CCCCCC1	12	0	4	1	53*	-6
Clc1ccc(C2Nc3cccc4cccc(c34)N2)c(Cl)c1	17	-4	-1	8	-6	23
Cc1cccc(OCC(O)Cn2c(=N)n(CCN3CCCCC3)c3ccccc32)c1 (stereo unspecified)	9	0	7.8*	-6	-32	1
O=C(Oc1ccc(Cl)cc1)N1CCCCC1	7	1	6	-4	50*	4
C[C@H]1CN([C@@H](C)CO)C(=O)c2cc(NC(=O)C3CCCCC3)ccc2O[C@H]1CN(C)Cc1ccncc1	·	·	·	·	3	·
COc1cccc(C(=O)Nc2ccc(C(=O)O)cc2)c1	-3	1	-2	-1	-4	-16
CC(C)(C)C(=O)OCc1nc(-c2ccc(Cl)cc2)cs1	10	3	7	1	65*	6
C[C@H](CO)N1C[C@H](C)[C@H](CN(C)C)Oc2ncc(C3=CCCC3)cc2C1=O	·	·	·	·	1	·
Cc1cccc(Cn2cc(SCC(=O)Nc3nccs3)c3ccccc32)c1	4	0	1	8	65*	3
O=C(O)c1cc(-c2cccc3ccccc23)nc2ccccc12	14	3	-3	0	-3	37*
CC(=O)Oc1ccc2occ(C(=O)c3ccccc3)c2c1	-3	-1	0	-4	·	7
O=C(Nc1ccccc1F)c1cc2nc(C(F)F)cc(C(F)F)n2n1	4	1	0	-3	58*	21
C(=N\Nc1nc(Nc2ccccc2)nc(Nc2ccccc2)n1)/c1cccnc1	-2	27*	-4	11	·	7
CN(C)c1ccc(NC(=O)c2ccc(Cn3cc([N+](=O)[O-])cn3)cc2)cc1	-4	-4	4	5	57*	7
O=C(CCc1ccccc1)c1c(O)cc(O)cc1O	-6	13*	1	-1	14	5
CCCn1c(N)c(N(CCOC)C(=O)c2cc(S(=O)(=O)N3CCCCCC3)ccc2OC)c(=O)[nH]c1=O	-3	-3	-1	-4	2	-16
SMILES	Vif imaging	GRIN3A LBD mod	SMARCA2 act	NadD inh	esBAF inh	SKN-1 block
C[C@@H]1CN([C@@H](C)CO)C(=O)c2cccc(NC(=O)C3CC3)c2O[C@H]1CN(C)Cc1ccc(C(F)(F)F)cc1	·	·	·	·	-3	·
COc1ccccc1-c1c(-c2ccc(OCC(=O)NN)cc2O)n[nH]c1C(F)(F)F	-6	-2	-4	6	-3	-5
O=C(NCCc1ccc(Cl)cc1)c1ccc2nc(N3CCOCC3)sc2c1	7	-2	-2	5	2	-19
COc1ccccc1Cc1c(-c2ccc(OC)c(OC)c2)nc2ccc(Cl)cn12	·	·	-1	2	-4	30
Cc1ccc(NC(=O)c2cc(-c3ccc(C)c(C)c3O)n[nH]2)cc1C	-3	35*	-1	-1	-10	-9
COc1ccc(S(=O)(=O)N(C)C[C@@H]2Oc3ccc(NC(=O)CCCN(C)C)cc3C(=O)N([C@@H](C)CO)C[C@@H]2C)cc1	·	·	·	·	-1	·
COc1ccc(/C=C2\CCCC3C2=NN(C(=O)c2scnc2C)C3c2ccc(OC)c(OC)c2)cc1OC (stereo unspecified)	14	11*	0	0	-1	12
CC1(C)CC(=O)c2cnc(N3CCc4ccccc43)nc2C1	-5	1	2	1	·	3
CCOC(=O)N/N=C/c1cn(Cc2ccc(Cl)cc2)c2ccccc12	1	-4	7	0	·	8
Nc1nonc1-n1nnc(C(=O)N/N=C/c2cc(Br)cs2)c1-c1ccccc1	2	15*	-4	6	-4	9
Clc1ccc(OCc2cn3cccnc3n2)c2ncccc12	·	1	0	7	57*	24
Nc1nonc1-n1nnc(C(=O)N/N=C/c2ccc(OCc3ccccc3F)cc2)c1CN1CCCCC1	2	16*	2	26	9	8
COCCN(CCOC)S(=O)(=O)c1ccc(C(=O)Nc2nc(-c3ccccc3)c(C(=O)c3ccccc3)s2)cc1	-6	2	-4	-7	·	4
C[C@H](CO)N1C[C@H](C)[C@H](CN(C)C)Oc2ccc(NS(=O)(=O)c3ccccc3)cc2C1=O	·	·	·	·	-5	·
Cc1ccc(Nc2ccc(C(F)(F)F)cc2[N+](=O)[O-])cc1	1	11*	0	16	·	10
CC(=O)Nc1nc(-c2ccc([N+](=O)[O-])cc2)cs1	0	1	-3	-1	·	1
CCNc1nc(NCC)n2c(SC(C(=O)Nc3cc(Cl)cc(Cl)c3)c3ccccc3)nnc2n1 (stereo unspecified)	9	11*	-4	25	·	7
O=c1c2ccccc2c(/C=N/c2ncn[nH]2)c(O)n1Cc1ccccc1	-1	15*!	-3	-3	·	-13
Nc1ccc(C(=O)c2ccccc2C(=O)O)cc1Cl	55*	-11	0	-3	-3	9
CC=Cc1ccc2n(c1=O)C[C@H]1[C@H](CO)[C@@H](C(=O)NCc3ccc(F)cc3)N(Cc3cncnc3)[C@@H]21 (mixture of isomers)	·	·	·	·	0	·
O=C(O)CCn1c2ccccc2c2nc3ccccc3nc21	0	-1	-1	-3	50*	2
Cn1c(CNC(=O)CNC(=O)c2ccccc2F)cc(=O)n(C)c1=O	-9	-1	0	-3	2	10
CS(=O)(=O)N(Cc1ccc(Cl)cc1)c1ccc(C(=O)NCc2ccccn2)cc1	0	-1	3	-1	·	0

Source: PubChem BioAssay (several laboratories)
